Mot1-301 SUMO – SUMOylation pathway inhibition by Mot1-301 growth rescue | S. cerevisiae Mot1-301 growth rescue, ATP luminescence, 38.5C; percent above DMSO median, 100 means doubled | growth rescue, % at 18.8 µM | 320,000 compounds, 1% hits;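 active = every valid replicate shows activation above 250% relative to neutral control wells; inactive = the rest, any valid replicate at or below 250%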;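 note: OY570 slx delta 5 strain wells were the positive control but not used for scaling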
ALR inh – inhibitors of human sulfhydryl oxidase ALR; purified ALR, DTT oxidation, H2O2 HRP-luminol luminescence; 290,000 compounds, 3.8% hits; inhibition, % (concentration not given with the values); P55789;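 active = mean replicate inhibition above about 79%, with every replicate also reaching it, limit read from the data; inconclusive = only one of the two criteria met; inactive = mean below limit and not every replicate reaching it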
Target sequence (P55789 whole entry, looked up): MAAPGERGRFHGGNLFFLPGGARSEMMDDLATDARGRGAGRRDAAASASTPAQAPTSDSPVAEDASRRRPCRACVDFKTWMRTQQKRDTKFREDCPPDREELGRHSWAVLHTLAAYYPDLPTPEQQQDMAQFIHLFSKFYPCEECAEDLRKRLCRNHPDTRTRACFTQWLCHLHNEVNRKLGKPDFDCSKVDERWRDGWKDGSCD
PfM18AAP inh-1 – blocks P. falciparum M18 aspartyl aminopeptidase. recombinant PfM18AAP, H-Glu-NHMec fluorogenic cleavage. inhibition, % at 7.35 µM. 290,000 compounds, 1.2% hits. AID 1822;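 active = inhibition above the campaign mean inhibition over all tested compounds plus 3 SD, cut at about 28% in these data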;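 note: 0% = plate median of test compound wells and 100% = 2 mM ZnCl2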
HIF activator – HIF pathway transcriptional activation; activation, % at 7.5 µM (by protocol); 300,000 compounds, 0.32% hits; U2OS HRE-luciferase reporter, luminescence; normalized: DMSO 0%, desferrioxamine 100%;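 active = mean activation of at least 10% of the iron chelator positive control signal, with at least half of replicates also reaching 10%; inconclusive = mean and replicate majority disagree about reaching 10%; inactive = mean and most replicates under 10%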
PfM18AAP inh-2 – confirmation of Plasmodium falciparum M18 aspartyl aminopeptidase inhibitors. shares compounds with PfM18AAP inh-1. recombinant PfM18AAP, H-Glu-NHMec fluorogenic cleavage. inhibition, % at 7.35 µM. 2,400 compounds, 28% hits. AID 2170;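 active = mean inhibition over replicate wells above the hit cutoff set for the earlier primary screen, cut at about 29% in these data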;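 note: 0% = median of test compound wells and 100% = 2 mM ZnCl2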
CTSL1 confirm – counter-screen for PFM18AAP inhibitors: confirmation of human cathepsin L inhibitors; shares compounds with PfM18AAP inh-1; purified cathepsin L1, Z-Leu-Arg-MCA fluorescence; inhibition, % at 5.96 µM; 2,400 tested, under 10 active; AID 2178;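 active = average inhibition across replicates above the hit cutoff set in the earlier primary screen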;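 note: 0% = median of test compound wells and 100% = Z-Phe-Ala-diazomethylketone 1 µM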
Target sequence (P07711 whole entry, looked up): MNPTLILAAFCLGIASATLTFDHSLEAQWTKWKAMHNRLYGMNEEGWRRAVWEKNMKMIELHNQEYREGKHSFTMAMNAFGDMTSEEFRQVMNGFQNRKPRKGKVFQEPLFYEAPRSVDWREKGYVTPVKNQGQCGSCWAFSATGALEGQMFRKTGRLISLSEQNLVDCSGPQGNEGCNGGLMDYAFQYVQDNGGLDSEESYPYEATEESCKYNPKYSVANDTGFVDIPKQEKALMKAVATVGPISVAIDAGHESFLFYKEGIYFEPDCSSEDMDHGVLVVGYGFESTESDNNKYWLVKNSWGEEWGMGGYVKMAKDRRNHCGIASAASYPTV
The depositor's hits bear a star; ? = inconclusive; . = no result given. Sampled rows, rich in hits. Any-hit rate of the full collection: about 5.3%.

SMILES	Mot1-301 SUMO	ALR inh	PfM18AAP inh-1	HIF activator	PfM18AAP inh-2	CTSL1 confirm
COc1ccccc1NS(=O)(=O)c1cc(NC(=O)c2sccc2C)ccc1N1CCCC1	1	-3	56*	0	8	-2
COC(=O)COc1cccc(NC(=O)C(c2ccccc2)c2ccccc2)c1	-10	.	1	-2	.	.
Cn1c(=O)c2sccc2n2c(CCCC(=O)NC3CCN(Cc4ccccc4)CC3)nnc12	41	-6	0	0	.	.
O=C1Nc2ccccc2Nc2ncccc21	358	.	-2	0	.	.
C/C(=N\Nc1nc2ccccc2[nH]1)c1ccc(N2CCOCC2)cc1	-7	52	46*	2	-69	-5
COc1cc(/C=c2\s/c(=C\C(=O)C(C)(C)C)[nH]c2=O)cc(OC)c1OC	-7	-17	9	0	.	.
COc1ccc(OC)c(CC(NC(C)=O)C(=O)NC2CCN(S(=O)(=O)c3ccc(NC(C)=O)cc3)CC2)c1 (stereo not given)	3	.	0	0	.	.
S=C1NC(c2ccccc2)N2C(=S)NC(c3ccccc3)N12 (stereo not given)	-3	98*	38*	4	-42	-1
S=c1[nH]nc(-c2ccco2)n1/N=C/c1ccccc1Cl	3	3	15	-7	.	.
CC(=O)C(C(C)=O)c1c(Cl)c(O)c(O)c2c(C(=O)c3ccccc3)coc12	30	.	55*	4	55*	3
O=c1[nH]nc(CNc2ccc(C(F)(F)F)cc2)c2ccccc12	426	-17	-3	0	.	.
COCCCNC(=S)NNC(=O)c1ccoc1C	-8	42	33*	-2	-8	-1
CC1CCN(c2nc3c(c(=O)[nH]c(=O)n3C)n2Cc2ccccc2Cl)CC1	.	.	1	0	.	.
c1ccc(-c2nnc3sc(-c4ccncc4)nn23)cc1	18	10	3	0	.	.
COCCNC(=O)Nc1ccc2c(c1)N(C)C(=O)CS2	-18	-17	1	0	.	.
O=C(c1ccccc1)c1ccc(OCCCCN2CCCCC2)cc1	4	3	17	0	.	.
Nc1nncn1C(=O)CCc1ccccc1	-7	.	72*	0	49*	-3
O=C(NC(=S)N1CCN(c2ccc([N+](=O)[O-])cc2)CC1)c1ccco1	-8	-5	-2	0	.	.
Cc1ccc2[nH]c(CSc3ccccc3)cc(=O)c2c1	-1	.	1	0	.	.
CCOC(=O)N1CCC(NC(=O)CSCc2nc(-c3ccc(C)cc3)oc2C)CC1	59	58	-15	1	.	.
COc1ccc(Cl)cc1S(=O)(=O)NCCCn1ccnc1	2	.	-1	-1	.	.
CN1CCc2c(sc3c2c(=O)n(-c2ccccc2)c2n[nH]c(=S)n32)C1	-3	64	38*	0	-22	2
COCCN(C(=S)Nc1ccc(OC)c(Cl)c1)C1CCN(C(C)C)CC1	.	-9	36*	0	4	-7
COc1cc([N+](=O)[O-])ccc1NC(=O)Nn1cnnc1	-14	-11	84*	0	81*	1
COc1ccc(CN2CCCC(C(=O)c3cccc(C(F)(F)F)c3)C2)cc1O (stereo not given)	.	.	2	1	.	.
SMILES	Mot1-301 SUMO	ALR inh	PfM18AAP inh-1	HIF activator	PfM18AAP inh-2	CTSL1 confirm
O=C(COc1ccccc1Cl)NCCNC(=O)c1ccco1	-1	-9	-5	1	.	.
CCC(=O)NNc1nc2c(C)c(C)ccc2s1	-15	2	37*	0	9	-2
COc1ccccc1CCNC(=O)c1ccc(NC(=O)CC2SC(N3CCCC3)=NC2=O)cc1 (stereo not given)	-2	-2	.	1	.	.
CCOc1ccc(N(C(C)C(=O)N2CCCCCC2)S(C)(=O)=O)cc1 (stereo not given)	1	-1	1	-1	.	.
C=CCn1c(CCSCc2ccc(OC)c(C)c2)n[nH]c1=S	2	44	14	-1	.	.
COc1ccc(NCC(=O)n2c(C)c(C)c3ccccc32)cc1OC	3	.	9	0	.	.
COc1cccc(-n2cc(-c3ccc(F)cc3)[nH]c2=S)c1	-8	51	41*	2	26	0
CC1Cc2c([nH]c3ccccc23)C2c3ccccc3CN12 (stereo not given)	-5	.	6	1	.	.
CCCOc1ccc(C2C(C(=O)/C=C/c3ccco3)=C(O)C(=O)N2CCN2CCOCC2)cc1OC (stereo not given)	.	0	33*	0	-38	1
COc1ccc(OCC(=O)NNC(=S)NC(=O)c2ccc([N+](=O)[O-])cc2)cc1	1	.	33*	0	-3	3
CC(C)C1NC(C(=O)O)Cc2c1[nH]c1ccccc21 (stereo not given)	14	-8	37*	-1	29*	-1
COc1ccc(OC)c(/C=N/NC(=O)c2[nH]ncc2Br)c1	-3	-2	4	1	.	.
Cc1nc(SCC(=O)c2cccc([N+](=O)[O-])c2)n[nH]1	-6	.	-4	0	.	.
O=[N+]([O-])c1ccccc1NC(=S)N/N=C/c1ccc(O)c(O)c1	-8	70	59*	2	40*	1
Cc1ccc2sc(NNC(=O)C3=COCCO3)nc2c1C	10	99*	32*	1	21	-1
O=[N+]([O-])c1ccc(N/N=C/c2cccc(O)c2O)cc1	317*	6	36*	6	4	1
O=C(NCc1cccnc1)NC1(C(F)(F)F)Oc2ccccc2O1	4	.	55*	0	-2	4
CCCCNC(=O)NNc1nc(Cl)cc(C)c1C#N	10	?	54*	-1	45*	0
CCC(C)NC(=O)[C@H]1N2C(=O)c3c(ccc(OC)c3OC)C2SC1(C)C (stereo not given in full)	-4	0	1	-1	.	.
COc1cc2c(cc1OC)C(c1cc3cccc(C)c3[nH]c1=O)N(C(=O)c1ccco1)CC2 (stereo not given)	4	0	48*	0	-36	-3
Cc1ccc(S(=O)(=O)Nc2nc(C)cc(NN)n2)cc1	15	2	40*	0	29*	-1
O=[N+]([O-])c1ccc(N/N=C/c2c[nH]c3ccccc23)cc1	11	-5	37*	2	-52	4
Cc1c(Cc2ccccc2)c(=O)oc2cc(O)ccc12	0	47	3	0	.	.
Cc1ccccc1C(=O)NCCN1CCOCC1	-3	-17	3	0	.	.
NC(=O)Cc1c[nH]c2cccc(O)c12	4	75	47*	0	12	-5
O=C(COc1ccccc1[N+](=O)[O-])N/N=C/c1ccc(O)c([N+](=O)[O-])c1	-15	-7	2	0	.	.
Cc1cc(F)ccc1S(=O)(=O)Nc1ccc(O)c(Sc2ncn[nH]2)c1	106	99*	52*	0	11	-4
